Results: the supplement of paper PMC11732987, “Enantioselective OTUD7B fragment discovery through chemoproteomics screening and high-throughput optimisation” (Communications Chemistry, 2025)

What was measured:
Experiment in all cases: log2 ratio of Biotin-Ahx-Ub-VS probe labelling (fragment/DMSO); higher = less target engagement (more negative = stronger competition), active = hit call of the paper (q ≤ 0.05, log2 ratio ≤ -1)
Settings in all cases: compound concentration: 200 uM; treatment time: 3 h
USP42 = target: T1, USP42 (UniProt Q9H9J4)
T1 sequence (whole entry): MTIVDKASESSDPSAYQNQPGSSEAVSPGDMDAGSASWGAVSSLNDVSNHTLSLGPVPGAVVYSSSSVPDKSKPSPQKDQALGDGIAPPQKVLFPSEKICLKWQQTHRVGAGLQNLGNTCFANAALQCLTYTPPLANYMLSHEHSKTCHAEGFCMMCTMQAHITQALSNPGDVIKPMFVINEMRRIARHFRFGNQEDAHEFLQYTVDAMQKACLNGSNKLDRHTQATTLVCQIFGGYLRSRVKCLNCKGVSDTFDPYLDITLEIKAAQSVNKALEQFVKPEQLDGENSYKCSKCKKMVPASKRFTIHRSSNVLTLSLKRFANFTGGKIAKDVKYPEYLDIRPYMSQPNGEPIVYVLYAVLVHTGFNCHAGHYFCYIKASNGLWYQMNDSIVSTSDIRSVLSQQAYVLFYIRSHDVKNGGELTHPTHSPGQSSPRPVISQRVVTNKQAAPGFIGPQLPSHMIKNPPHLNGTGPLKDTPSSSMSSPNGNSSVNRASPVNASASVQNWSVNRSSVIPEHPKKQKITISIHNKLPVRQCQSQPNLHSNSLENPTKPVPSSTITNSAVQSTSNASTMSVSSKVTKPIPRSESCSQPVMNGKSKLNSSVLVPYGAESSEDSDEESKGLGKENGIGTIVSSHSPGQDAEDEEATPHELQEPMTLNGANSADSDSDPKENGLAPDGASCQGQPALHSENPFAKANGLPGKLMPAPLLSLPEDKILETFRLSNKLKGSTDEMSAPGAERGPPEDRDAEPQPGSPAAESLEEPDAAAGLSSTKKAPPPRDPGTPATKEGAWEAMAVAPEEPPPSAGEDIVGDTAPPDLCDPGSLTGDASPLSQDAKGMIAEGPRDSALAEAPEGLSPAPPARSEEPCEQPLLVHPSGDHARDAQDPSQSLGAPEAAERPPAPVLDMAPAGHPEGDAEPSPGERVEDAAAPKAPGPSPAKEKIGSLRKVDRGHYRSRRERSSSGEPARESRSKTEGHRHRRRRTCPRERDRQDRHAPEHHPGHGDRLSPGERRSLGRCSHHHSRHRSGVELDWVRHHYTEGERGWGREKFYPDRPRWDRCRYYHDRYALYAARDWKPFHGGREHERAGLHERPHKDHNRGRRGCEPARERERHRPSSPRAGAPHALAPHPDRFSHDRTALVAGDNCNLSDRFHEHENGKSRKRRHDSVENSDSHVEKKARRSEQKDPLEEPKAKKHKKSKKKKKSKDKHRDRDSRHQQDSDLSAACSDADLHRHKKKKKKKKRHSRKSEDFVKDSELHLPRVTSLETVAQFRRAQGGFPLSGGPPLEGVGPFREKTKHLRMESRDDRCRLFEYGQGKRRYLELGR
Outline: (§1)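 Using Biotin-Ahx-Ub-VS at 0.5 µM final for 1 h, DUBs were labelled in HEK293T lysate (495 µg per sample) that had first been treated in triplicate with fragment at 200 µM or vehicle for 3 h. NeutrAvidin enrichment, LysC and trypsin digestion and diaPASEF LC-MS/MS followed. Spectronaut label-free quantities were global-median-normalised. Values are average log2 fragment/vehicle ratios by unpaired t-test, using proteins with ≥2 unique peptides.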

USP46 = USP46 (UniProt P62068)
Chain of USP46 (P62068 whole entry): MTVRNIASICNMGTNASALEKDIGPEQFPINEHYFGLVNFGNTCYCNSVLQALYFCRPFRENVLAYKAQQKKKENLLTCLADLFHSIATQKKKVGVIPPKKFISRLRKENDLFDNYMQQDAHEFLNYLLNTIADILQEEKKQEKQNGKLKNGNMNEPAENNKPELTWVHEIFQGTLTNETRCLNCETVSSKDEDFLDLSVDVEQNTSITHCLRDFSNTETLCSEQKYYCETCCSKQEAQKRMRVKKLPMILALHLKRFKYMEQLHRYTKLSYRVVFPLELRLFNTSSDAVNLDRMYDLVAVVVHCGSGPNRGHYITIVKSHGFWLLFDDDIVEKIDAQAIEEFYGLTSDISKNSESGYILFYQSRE
Outline: as §1

USP47 = target: T2, USP47 (UniProt Q96K76)
T2 sequence (whole entry): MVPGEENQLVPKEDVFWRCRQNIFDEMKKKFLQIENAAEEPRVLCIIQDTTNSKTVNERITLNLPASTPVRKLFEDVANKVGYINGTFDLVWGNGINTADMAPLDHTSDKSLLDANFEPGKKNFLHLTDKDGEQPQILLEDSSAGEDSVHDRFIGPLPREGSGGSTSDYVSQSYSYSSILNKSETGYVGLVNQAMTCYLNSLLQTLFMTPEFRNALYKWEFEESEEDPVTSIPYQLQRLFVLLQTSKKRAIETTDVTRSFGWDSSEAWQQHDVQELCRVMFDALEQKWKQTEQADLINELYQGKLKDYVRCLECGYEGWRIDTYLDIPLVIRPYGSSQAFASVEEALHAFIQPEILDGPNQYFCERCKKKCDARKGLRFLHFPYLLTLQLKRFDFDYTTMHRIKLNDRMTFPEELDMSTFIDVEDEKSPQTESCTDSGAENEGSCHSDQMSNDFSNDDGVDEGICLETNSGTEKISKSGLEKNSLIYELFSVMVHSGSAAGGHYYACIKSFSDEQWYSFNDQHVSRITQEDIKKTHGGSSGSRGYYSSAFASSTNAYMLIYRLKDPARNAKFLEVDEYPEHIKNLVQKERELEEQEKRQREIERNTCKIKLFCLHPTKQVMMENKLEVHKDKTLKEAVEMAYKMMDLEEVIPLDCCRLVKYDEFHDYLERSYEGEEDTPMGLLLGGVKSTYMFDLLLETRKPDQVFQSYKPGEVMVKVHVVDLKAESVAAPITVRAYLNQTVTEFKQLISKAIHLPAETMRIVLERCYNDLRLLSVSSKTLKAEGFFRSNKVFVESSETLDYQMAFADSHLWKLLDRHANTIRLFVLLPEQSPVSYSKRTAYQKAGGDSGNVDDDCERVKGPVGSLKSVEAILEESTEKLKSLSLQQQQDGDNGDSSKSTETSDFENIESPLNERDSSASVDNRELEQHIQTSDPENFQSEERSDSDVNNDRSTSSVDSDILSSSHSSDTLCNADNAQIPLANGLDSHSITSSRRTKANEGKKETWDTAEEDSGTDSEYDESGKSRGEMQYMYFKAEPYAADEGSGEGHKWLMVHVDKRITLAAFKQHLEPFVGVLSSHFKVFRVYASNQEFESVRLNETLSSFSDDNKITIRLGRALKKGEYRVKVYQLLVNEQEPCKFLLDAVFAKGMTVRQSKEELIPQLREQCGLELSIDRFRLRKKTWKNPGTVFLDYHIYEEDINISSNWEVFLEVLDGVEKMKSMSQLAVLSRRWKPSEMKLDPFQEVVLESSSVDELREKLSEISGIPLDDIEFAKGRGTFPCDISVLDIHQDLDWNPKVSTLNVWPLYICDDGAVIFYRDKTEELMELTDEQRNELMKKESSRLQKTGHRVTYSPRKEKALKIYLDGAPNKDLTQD
Outline: as §1

USP48 = target: T3, USP48 (UniProt Q86UV5)
T3 sequence (whole entry): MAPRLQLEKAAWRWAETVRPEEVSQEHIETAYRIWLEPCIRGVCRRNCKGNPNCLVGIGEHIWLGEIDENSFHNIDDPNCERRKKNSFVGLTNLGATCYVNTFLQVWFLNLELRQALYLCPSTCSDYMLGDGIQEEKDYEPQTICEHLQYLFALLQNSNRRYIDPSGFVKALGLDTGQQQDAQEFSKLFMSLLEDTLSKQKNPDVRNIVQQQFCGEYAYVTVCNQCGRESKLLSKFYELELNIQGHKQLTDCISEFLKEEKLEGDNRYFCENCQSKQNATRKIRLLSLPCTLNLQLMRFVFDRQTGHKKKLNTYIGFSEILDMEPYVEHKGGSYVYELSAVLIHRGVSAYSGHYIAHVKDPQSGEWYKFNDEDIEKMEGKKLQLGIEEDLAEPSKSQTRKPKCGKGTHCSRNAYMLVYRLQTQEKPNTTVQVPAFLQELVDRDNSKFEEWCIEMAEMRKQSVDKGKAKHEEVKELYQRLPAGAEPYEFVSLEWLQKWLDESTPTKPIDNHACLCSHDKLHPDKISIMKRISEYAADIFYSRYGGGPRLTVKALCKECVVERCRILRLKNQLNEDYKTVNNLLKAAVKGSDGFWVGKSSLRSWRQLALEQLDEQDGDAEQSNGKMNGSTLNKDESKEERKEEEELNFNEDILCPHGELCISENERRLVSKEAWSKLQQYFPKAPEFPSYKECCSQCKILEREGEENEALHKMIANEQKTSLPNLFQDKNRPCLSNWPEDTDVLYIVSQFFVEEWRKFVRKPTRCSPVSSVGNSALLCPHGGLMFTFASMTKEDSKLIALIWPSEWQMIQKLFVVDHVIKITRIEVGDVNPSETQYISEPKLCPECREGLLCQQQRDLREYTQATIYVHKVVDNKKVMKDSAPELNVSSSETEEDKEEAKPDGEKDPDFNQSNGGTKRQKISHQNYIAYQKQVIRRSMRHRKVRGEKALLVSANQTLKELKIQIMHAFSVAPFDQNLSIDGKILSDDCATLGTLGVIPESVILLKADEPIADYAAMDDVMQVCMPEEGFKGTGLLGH
Outline: as §1

USP5 = target: T4, USP5 (UniProt P45974)
T4 sequence (whole entry): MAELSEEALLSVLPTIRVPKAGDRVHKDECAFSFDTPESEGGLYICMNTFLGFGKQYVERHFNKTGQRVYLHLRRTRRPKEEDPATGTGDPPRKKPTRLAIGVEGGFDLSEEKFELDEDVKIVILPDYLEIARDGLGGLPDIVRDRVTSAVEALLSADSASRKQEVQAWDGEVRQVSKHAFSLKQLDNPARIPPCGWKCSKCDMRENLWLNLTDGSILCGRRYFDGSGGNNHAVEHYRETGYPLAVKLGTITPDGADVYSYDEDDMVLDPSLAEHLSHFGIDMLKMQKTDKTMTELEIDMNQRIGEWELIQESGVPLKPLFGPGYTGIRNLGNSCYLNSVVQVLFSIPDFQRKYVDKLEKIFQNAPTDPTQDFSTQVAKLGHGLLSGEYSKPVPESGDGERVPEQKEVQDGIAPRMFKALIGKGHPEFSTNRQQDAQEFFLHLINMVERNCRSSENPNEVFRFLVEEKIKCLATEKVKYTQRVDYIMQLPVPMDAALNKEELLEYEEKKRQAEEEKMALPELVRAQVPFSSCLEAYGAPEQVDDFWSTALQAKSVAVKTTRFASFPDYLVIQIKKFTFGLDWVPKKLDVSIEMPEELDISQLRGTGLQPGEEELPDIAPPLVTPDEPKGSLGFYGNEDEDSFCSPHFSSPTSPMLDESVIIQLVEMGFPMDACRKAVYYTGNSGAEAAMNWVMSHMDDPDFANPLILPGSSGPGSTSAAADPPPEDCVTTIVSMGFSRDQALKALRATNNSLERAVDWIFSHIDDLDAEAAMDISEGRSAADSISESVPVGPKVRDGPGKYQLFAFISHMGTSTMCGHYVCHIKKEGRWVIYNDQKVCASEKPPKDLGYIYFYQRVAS
Outline: as §1

USP54 = USP54 (UniProt Q70EL1)
Chain of USP54 (Q70EL1 whole entry): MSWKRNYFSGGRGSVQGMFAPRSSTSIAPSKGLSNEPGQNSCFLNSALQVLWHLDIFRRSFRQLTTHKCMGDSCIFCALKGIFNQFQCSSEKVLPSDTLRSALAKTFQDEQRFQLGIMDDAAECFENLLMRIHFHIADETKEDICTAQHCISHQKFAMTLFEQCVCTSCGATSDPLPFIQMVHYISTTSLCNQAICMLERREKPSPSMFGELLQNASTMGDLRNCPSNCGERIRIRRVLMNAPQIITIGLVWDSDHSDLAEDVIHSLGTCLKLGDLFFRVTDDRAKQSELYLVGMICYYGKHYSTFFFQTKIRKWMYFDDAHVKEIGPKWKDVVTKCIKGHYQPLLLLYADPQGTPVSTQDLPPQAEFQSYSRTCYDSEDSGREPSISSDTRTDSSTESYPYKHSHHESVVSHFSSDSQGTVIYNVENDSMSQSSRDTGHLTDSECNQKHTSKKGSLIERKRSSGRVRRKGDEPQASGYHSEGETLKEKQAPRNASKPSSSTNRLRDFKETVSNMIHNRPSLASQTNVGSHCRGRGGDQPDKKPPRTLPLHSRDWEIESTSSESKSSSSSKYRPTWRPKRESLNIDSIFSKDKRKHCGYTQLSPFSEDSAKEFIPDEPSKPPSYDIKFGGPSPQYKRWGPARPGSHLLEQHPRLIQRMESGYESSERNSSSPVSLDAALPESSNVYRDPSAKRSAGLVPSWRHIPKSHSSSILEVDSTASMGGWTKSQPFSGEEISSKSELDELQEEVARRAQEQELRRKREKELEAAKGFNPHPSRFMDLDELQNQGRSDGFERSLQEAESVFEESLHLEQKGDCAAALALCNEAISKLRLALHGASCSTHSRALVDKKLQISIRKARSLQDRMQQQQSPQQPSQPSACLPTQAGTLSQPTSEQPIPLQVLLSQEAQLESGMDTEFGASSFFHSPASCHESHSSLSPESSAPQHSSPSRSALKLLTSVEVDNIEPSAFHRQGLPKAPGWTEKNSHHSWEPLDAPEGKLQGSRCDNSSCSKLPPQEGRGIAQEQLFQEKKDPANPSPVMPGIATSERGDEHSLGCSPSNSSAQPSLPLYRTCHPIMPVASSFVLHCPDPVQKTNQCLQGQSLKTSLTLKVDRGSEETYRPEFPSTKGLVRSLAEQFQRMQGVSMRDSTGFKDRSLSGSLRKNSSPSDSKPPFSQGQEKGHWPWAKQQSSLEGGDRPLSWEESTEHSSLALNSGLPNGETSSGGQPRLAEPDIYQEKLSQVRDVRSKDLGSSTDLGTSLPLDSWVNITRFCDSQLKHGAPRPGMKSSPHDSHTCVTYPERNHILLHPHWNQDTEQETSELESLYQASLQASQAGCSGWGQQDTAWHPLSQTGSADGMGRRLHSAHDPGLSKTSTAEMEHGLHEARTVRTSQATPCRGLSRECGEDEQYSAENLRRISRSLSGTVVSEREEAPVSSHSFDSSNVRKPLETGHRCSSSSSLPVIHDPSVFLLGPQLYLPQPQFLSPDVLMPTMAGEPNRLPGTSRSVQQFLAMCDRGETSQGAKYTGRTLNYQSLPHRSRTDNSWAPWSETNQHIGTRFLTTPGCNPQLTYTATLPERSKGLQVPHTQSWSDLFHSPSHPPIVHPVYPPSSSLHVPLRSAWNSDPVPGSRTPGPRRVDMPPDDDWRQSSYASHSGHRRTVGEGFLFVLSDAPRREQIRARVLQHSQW
Outline: as §1

USP7 = USP7 (UniProt Q93009)
Chain of USP7 (Q93009 whole entry, looked up): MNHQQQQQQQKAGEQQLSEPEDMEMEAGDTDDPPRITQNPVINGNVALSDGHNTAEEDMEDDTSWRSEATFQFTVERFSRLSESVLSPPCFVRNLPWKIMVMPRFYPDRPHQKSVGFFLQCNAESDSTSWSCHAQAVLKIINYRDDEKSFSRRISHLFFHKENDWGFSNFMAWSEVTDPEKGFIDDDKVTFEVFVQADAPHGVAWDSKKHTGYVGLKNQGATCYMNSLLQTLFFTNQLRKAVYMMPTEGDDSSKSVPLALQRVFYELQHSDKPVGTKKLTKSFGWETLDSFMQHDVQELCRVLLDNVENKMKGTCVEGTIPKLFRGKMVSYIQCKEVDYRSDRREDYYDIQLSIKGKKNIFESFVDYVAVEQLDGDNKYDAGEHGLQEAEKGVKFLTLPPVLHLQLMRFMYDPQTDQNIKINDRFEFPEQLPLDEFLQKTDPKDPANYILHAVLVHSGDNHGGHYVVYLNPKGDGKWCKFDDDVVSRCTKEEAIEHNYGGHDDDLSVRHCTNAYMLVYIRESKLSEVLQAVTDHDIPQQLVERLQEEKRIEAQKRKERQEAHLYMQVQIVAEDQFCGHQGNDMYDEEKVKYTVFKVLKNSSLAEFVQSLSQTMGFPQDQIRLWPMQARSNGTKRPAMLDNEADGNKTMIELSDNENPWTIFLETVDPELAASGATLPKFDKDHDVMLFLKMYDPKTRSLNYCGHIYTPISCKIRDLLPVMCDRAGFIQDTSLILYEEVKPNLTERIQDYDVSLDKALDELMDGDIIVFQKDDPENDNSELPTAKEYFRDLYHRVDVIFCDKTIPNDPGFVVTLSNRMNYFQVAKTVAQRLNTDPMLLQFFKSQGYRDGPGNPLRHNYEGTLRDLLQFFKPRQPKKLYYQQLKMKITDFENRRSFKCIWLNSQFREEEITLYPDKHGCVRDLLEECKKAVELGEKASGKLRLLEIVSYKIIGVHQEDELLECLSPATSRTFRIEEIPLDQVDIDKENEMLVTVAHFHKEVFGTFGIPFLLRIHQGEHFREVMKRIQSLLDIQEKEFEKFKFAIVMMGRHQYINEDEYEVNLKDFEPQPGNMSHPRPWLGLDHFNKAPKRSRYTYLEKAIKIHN
Outline: as §1

USP8 = target: T5, USP8 (UniProt P40818)
T5 sequence (whole entry): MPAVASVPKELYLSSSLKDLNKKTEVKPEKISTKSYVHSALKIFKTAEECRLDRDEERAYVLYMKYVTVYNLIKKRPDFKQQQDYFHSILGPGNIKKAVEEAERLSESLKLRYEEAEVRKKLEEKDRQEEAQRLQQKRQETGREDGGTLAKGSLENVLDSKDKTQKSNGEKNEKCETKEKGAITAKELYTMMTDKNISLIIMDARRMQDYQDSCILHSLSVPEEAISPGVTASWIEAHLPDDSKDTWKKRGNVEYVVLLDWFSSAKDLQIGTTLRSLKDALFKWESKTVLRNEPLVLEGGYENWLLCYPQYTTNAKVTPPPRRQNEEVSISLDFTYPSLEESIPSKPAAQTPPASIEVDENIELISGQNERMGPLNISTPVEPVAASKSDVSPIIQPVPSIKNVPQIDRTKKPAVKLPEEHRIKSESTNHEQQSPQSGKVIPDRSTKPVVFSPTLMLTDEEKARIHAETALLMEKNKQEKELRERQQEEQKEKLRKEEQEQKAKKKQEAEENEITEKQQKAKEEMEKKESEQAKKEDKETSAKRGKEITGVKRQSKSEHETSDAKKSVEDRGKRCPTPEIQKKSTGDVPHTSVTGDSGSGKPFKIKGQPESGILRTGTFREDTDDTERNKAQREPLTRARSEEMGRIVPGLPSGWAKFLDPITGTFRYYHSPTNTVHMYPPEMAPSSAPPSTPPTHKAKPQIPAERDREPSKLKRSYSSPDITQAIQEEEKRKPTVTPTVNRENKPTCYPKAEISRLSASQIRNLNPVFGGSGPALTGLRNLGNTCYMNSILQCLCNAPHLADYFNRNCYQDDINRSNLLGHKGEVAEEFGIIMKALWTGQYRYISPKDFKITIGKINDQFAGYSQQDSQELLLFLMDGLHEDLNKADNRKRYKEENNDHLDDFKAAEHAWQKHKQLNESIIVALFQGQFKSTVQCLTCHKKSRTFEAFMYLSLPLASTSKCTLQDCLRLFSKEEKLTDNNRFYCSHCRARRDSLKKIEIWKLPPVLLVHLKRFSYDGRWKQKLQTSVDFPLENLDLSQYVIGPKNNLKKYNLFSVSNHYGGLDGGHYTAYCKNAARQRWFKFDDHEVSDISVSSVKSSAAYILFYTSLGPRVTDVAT
Outline: as §1

Measured: log2 ratio of Biotin-Ahx-Ub-VS probe labelling

Cl.Cn1ncc2c1CC(NC(=O)CCl)CC2 (stereo not drawn)
inactive: USP42 0.421 | USP46 0.116 | USP47 0.118 | USP48 0.191 | USP5 0.0298 | USP54 -0.146 | USP7 -0.063 | USP8 -0.0427
